Here are results for 9 compounds from PubChem BioAssay (EPA / NIEHS).

Inconclusive results are not listed. Active and inactive are the calls of the source. How the source made its calls: active means hit-call score of the fitted dose curve at least 0.9, where 1 is the maximum; inconclusive means response in the unintended direction; inactive means score below 0.9.

Experiment [1] can be described thus: Tanguay_ZF_120hpf_AXIS_legacy: (Legacy) Oregon State University Tanguay Lab 120 Hour Post-fertilization zebrafish Assay for Body Axis Malformation (AID 2283635). The method, boiled down: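 Each dechorionated embryo was exposed alone from 6 hpf, with DMSO at 0.64% (vol/vol) and trimethyltin chloride 5 uM as positive control. Axis malformation was recorded at 120 hpf unless the embryo had died.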

Experiment [2] can be described thus: Tanguay_ZF_120hpf_EYE_legacy: (Legacy) Oregon State University Tanguay Lab 120 Hour Post-fertilization zebrafish Assay for Eye Malformation (AID 2283636).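 Further: binary presence or absence of eye malformation scored by brightfield in 120 hpf larvae.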 The method, boiled down: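 Static waterborne exposure of dechorionated zebrafish embryos (strain Tropical 5D), 6 to 120 hpf, sealed plates at 28C, 0.64% DMSO vehicle. Eye malformation is scored as a binary endpoint, with gain of signal analysed relative to DMSO.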

A short description of experiment [3]: Tanguay_ZF_120hpf_SNOU_legacy: (Legacy) Oregon State University Tanguay Lab 120 Hour Post-fertilization zebrafish Assay for Snout Malformation (AID 2283637). The method, boiled down:
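Dechorionated zebrafish, individually housed from 6 hpf in covered, sealed wells at 28C with 0.64% DMSO vehicle, were examined at 120 hpf for snout malformation. Responses were binary and analysed positive-direction relative to DMSO.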

Experiment [4] in a line: Tanguay_ZF_120hpf_OTIC_legacy: (Legacy) Oregon State University Tanguay Lab 120 Hour Post-fertilization zebrafish Assay for Otic Vesicle Malformation (AID 2283639). A digest of the protocol:
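Brightfield scoring at 120 hpf, binary present/absent; DMSO negative control, 5uM trimethyltin chloride positive control. Static exposure at 28C, final DMSO 0.64% (vol/vol). Dead embryos not scored for malformation.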

Experiment [5] can be described thus: Tanguay_ZF_120hpf_PE_legacy: (Legacy) Oregon State University Tanguay Lab 120 Hour Post-fertilization zebrafish Assay for Pericardial Edema (AID 2283640). A digest of the protocol: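 Zebrafish larvae are exposed from early development to 120 hpf at 28C, with 0.64% DMSO final. Each surviving larva receives a yes/no pericardial edema call by brightfield imaging, analysed relative to the DMSO baseline.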

Experiment [6] in a line: Tanguay_ZF_120hpf_BRAI_legacy: (Legacy) Oregon State University Tanguay Lab 120 Hour Post-fertilization zebrafish Assay for Brain Malformation (AID 2283641). The method, boiled down:
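Static exposure of staged wild-type embryos until 120 hpf, kept at 28C with light excluded and final DMSO of 0.64% (vol/vol). Presence or absence of brain malformation was noted under brightfield; mortality precluded scoring.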

The nature of experiment [7]: Tanguay_ZF_120hpf_SOMI_legacy: (Legacy) Oregon State University Tanguay Lab 120 Hour Post-fertilization zebrafish Assay for Somite Malformation (AID 2283647). The method, boiled down: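 Somitogenesis defects are recorded as binary calls in whole larvae at 120 hpf after continuous static chemical exposure starting at 6 hpf in dechorionated 5D embryos. DMSO serves as negative control and baseline.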

The nature of experiment [8]: Tanguay_ZF_120hpf_PFIN_legacy: (Legacy) Oregon State University Tanguay Lab 120 Hour Post-fertilization zebrafish Assay for Pectoral Fin Malformation (AID 2283648).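 Further: each larva judged yes or no for fin defect by brightfield with dead larvae skipped.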 A digest of the protocol:
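Scoring of pectoral fin malformation was binary, made at 120 hpf on larvae exposed statically from 6 hpf after enzymatic chorion removal. Activity was fitted upward relative to DMSO controls at 0.64% (vol/vol).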

The nature of experiment [9]: Tanguay_ZF_120hpf_CFIN_legacy: (Legacy) Oregon State University Tanguay Lab 120 Hour Post-fertilization zebrafish Assay for Caudal Fin Malformation (AID 2283649). The method, boiled down:
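Single dechorionated 5D wild-type embryos are dosed at 6 hpf (final DMSO 0.64%) and held statically at 28C. Caudal fin malformation is recorded as present or absent at 120 hpf under brightfield, excluding dead embryos.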

The nature of experiment [10]: Tanguay_ZF_120hpf_PIG_legacy: (Legacy) Oregon State University Tanguay Lab 120 Hour Post-fertilization zebrafish Assay for Pigmentation Malformation (AID 2283650). A digest of the protocol:
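Endpoint is incidence of abnormal pigmentation at 120 hpf in dechorionated 5D zebrafish exposed singly from 6 hpf at 28C, DMSO vehicle at 0.64%. Embryos dying by 24 or 120 hpf are excluded from scoring.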

Experiment [11] can be described thus: Tanguay_ZF_120hpf_CIRC_legacy: (Legacy) Oregon State University Tanguay Lab 120 Hour Post-fertilization zebrafish Assay for Circulatory Malformation (AID 2283651). The method, boiled down:
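Static exposure, 6–120 hpf, 28C, sealed and dark; one dechorionated 5D embryo/well; DMSO 0.64% v/v final. Binary circulation endpoint by brightfield; dead embryos not scored.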

Experiment [12] is described as follows: Tanguay_ZF_120hpf_SWIM_legacy: (Legacy) Oregon State University Tanguay Lab 120 Hour Post-fertilization zebrafish Assay for Swim Bladder Malformation (AID 2283654).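 Further: swim bladder malformation in each larva scored yes or no under brightfield.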 The method, boiled down: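 Static waterborne exposure of single dechorionated Tropical 5D zebrafish embryos, 6–120 hpf, 28C, 0.64% DMSO final. Read-out: swim bladder malformation, present/absent, relative to DMSO negative control; trimethyltin chloride 5uM served as positive control.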

The nature of experiment [13]: Tanguay_ZF_120hpf_NC_legacy: (Legacy) Oregon State University Tanguay Lab 120 Hour Post-fertilization zebrafish Assay for Notochord and Tail Malformation (AID 2283656). A digest of the protocol: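 Binary notochord-distortion calls, made by brightfield inspection, form the read-out; activity is fitted in the positive direction against DMSO. Exposure ran statically from 6 to 120 hpf at 28C with 0.64% DMSO.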

Experiment [14] can be described thus: Tanguay_ZF_120hpf_TRUN_legacy: (Legacy) Oregon State University Tanguay Lab 120 Hour Post-fertilization zebrafish Assay for Truncated Body (AID 2283655). A digest of the protocol: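 Single dechorionated zebrafish embryos received test chemical from 6 hpf in 0.64% DMSO, kept at 28C. At 120 hpf, brightfield inspection noted any truncated body.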
The subject of experiment [15] is Thyroperoxidase (TPO), gene 54314. As to the kind of experiment: CCTE_Simmons_AUR_rTPO: CCTE's Amplex UltraRed Assay for Thyroperoxidase (TPO) Inhibition, Simmons Lab (AID 2283662).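 Further: potency for loss of signal meaning inhibition of peroxidase activity.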 The method, boiled down:
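Cell-free peroxidase activity assay using rat thyroid gland microsomes with excess H2O2 (300 uM) and 25 uM Amplex UltraRed. Compounds tested from 5 nM to 87.5 uM; fluorescence measured after 30 min at 37C, analysed relative to DMSO baseline.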

The nature of experiment [16]: Tanguay_ZF_120hpf_JAW_legacy: (Legacy) Oregon State University Tanguay Lab 120 Hour Post-fertilization zebrafish Assay for Jaw Malformation (AID 2283638). The method, boiled down: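 Wild-type 5D embryos, chorion removed at 4 hpf, dosed singly from 6 hpf; 28C static, sealed, foil-covered, to 120 hpf. Endpoint: jaw defect yes/no (brightfield); mortality excludes scoring.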

For the compound `OCCNCCO`, the compound was called inactive in experiment [1], in [2], in experiment [3], in experiment [4], in [5] and in experiment [6]. In addition, the compound was called inactive in experiment [7], in experiment [8], in experiment [9], in experiment [10], in experiment [11] and in experiment [12]. Further, the compound was classed as inactive in experiment [13].
With `C=CCc1cc(S(=O)(=O)c2ccc(O)c(CC=C)c2)ccc1O`, the compound was called inactive in [1], in experiment [2], in [3], in [4], in experiment [5] and in [6]. Moreover, the call in [7], in [8], in experiment [9], in experiment [10], in [11] and in [12] was inactive. Moreover, in [14], the compound was classed as inactive. Besides, the concentration at half-maximal activity (AC50) in experiment [15] is 14.6 µM (active).
Consider `OC[C@H]1O[C@@H]2O[C@H]3[C@H](O)[C@@H](O)[C@@H](O[C@H]4[C@H](O)[C@@H](O)[C@@H](O[C@H]5[C@H](O)[C@@H](O)[C@@H](O[C@H]6[C@H](O)[C@@H](O)[C@@H](O[C@H]7[C@H](O)[C@@H](O)[C@@H](O[C@H]1[C@H](O)[C@H]2O)O[C@@H]7CO)O[C@@H]6CO)O[C@@H]5CO)O[C@@H]4CO)O[C@@H]3CO`, for which the compound was classed as inactive in experiment [1], in experiment [2], in experiment [3], in [16], in [4] and in [5]. The compound was classed as inactive in experiment [6], in experiment [7], in experiment [8], in [9], in [10] and in [11]. Moreover, the compound was called inactive in experiment [12] and in experiment [14].
As to `CNC(C)=O`, the outcome in experiment [1], in experiment [3], in experiment [5], in experiment [6], in experiment [8] and in experiment [9] was inactive. Further, the result in experiment [10], in experiment [11], in experiment [12] and in [13] was inactive.
Regarding `CCCCCCCCN(C)C`, the outcome in experiment [1], in experiment [3], in [4], in [6], in experiment [7] and in experiment [8] was inactive. In addition, the call in experiment [9], in experiment [10], in [11], in experiment [12], in [14] and in [13] was inactive.
With `OC(Cn1cncn1)(Cn1cncn1)c1ccc(F)cc1F`, the result in [1], in experiment [3], in [16], in experiment [4], in experiment [5] and in experiment [8] was inactive. In addition, the result in experiment [9], in experiment [10], in experiment [11], in experiment [12] and in [13] was inactive.
Turning to `CCCCN1C(=O)[C@@H]([C@H](O)C2CCCCC2)NC(=O)C12CCN(Cc1ccc(Oc3ccc(C(=O)O)cc3)cc1)CC2`, the compound was called inactive in experiment [1], in [3], in [16], in [4], in [5] and in experiment [6]. In addition, the outcome in experiment [7], in [8], in [9], in experiment [10], in [11] and in [13] was inactive.
In the case of `CCn1nc(C)c2c1C(=O)NCC(c1ccc(O)cc1)=N2`, the result in [1], in experiment [2], in experiment [3], in experiment [4], in experiment [6] and in experiment [7] was inactive. Besides, the outcome in experiment [8], in experiment [9], in experiment [10], in experiment [11], in experiment [12] and in experiment [13] was inactive. In addition, the concentration at half-maximal activity (AC50) in [15] is 11.9 µM (active).
As for `OCCOCCOCCO`, the call in experiment [1], in experiment [2], in [4], in experiment [6], in [8] and in [9] was inactive. Further, the compound was classed as inactive in [10], in experiment [11], in experiment [12] and in [13].

One may read the AC50 as the concentration at which the activity in the assay is half-maximal.
